Data on 7 compounds can be found in PubChem BioAssay.

The nature of assay [1]: mitochondrial permeability transition inhibitors (AID 1580). To be noted: isolated mitochondria, permeability transition inhibition.
A short description of assay [2]: polyglutamine-triggered caspase-3 activation inhibitors, cell-based (AID 1583). To be noted: polyglutamine-induced caspase-3 activation, cell assay; stronger effect = higher value;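 tested at 10 µM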.
Assay [3] is described as follows: inhibitors of polyQ aggregate elongation, biochemical, solid-phase synthetic aggregates, QA3 (AID 1585). To be noted: biotin-polyQ incorporation; EC50: measured here: elongation inhibition potency; inhibition: at 100 µM, stronger effect = higher value.
The nature of assay [4]: polyglutamine aggregation reduction, turbidity readout, qthio, single concentration 25 µM screen (AID 1588). To be noted: at 25 µM, stronger effect = lower value.
Assay [5] can be described thus: suppressors of polyQ aggregation in yeast, 75Q-TubU reporter (AID 1593). The conditions noted are these: Yeast 75Q polyglutamine aggregation reporter.
Assay [6] can be described thus: rescue of polyQ-huntingtin neuronal dysfunction in worms, whole organism, C. elegans mechanosensory neurons, N-terminal huntingtin (AID 1599). To be noted: touch response, stronger effect = higher value.
Assay [7] is described as follows: inhibitors of mitochondrial cytochrome c release, biochemical, purified mitochondria (AID 1603).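 Further: mouse liver mitochondria challenged with calcium chloride; signal normalized to the plate average as 100%.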 To be noted: stronger effect = lower value.
Assay [8] can be described thus: inhibitors of polyQ protein aggregation (AID 1604). To be noted: polyglutamine-induced protein aggregation inhibition assay; stronger effect = higher value; tested at 2.5 µM.
A short description of assay [9]: enhancers of glutamate uptake in motor neurons, MN-1 cell line (AID 1612).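 Further: tested at 1 µM final; 0% = mean of DMSO vehicle wells on each plate; positive means more glutamate uptake than control and negative means less.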 To be noted: MN-1 motor neuron cells, stronger effect = higher value.
Assay [10] in a line: suppressors of polyglutamine aggregation in yeast, 75Q-TubH (AID 1616). To be noted: S. cerevisiae 75Q-TubH polyglutamine aggregation suppression; stronger effect = higher value.
Assay [11] can be described thus: hESC survival regulators, cell-based (AID 493140).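 Further: cells exposed to compounds for four days before counting.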 The conditions noted are these: human embryonic stem cell survival screen; stronger effect = higher value.
Assay [12] is described as follows: liver-stage malaria parasite growth inhibition, primary screen, cell-based, HepG2, luciferase luminescence, HepG2 viability (AID 624349; in the data active means parasite load remaining mostly below about 12%, no sharp cut-off; inactive means mostly above about 10%;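 further: 100% = mean of DMSO negative control wells on the same plate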). To be noted: P. berghei liver stage in HepG2, luciferase luminescence, concentration not given here; parasite load remaining: stronger effect = lower value; viability: measured here: HepG2 viability without parasites.
Assay [13] deals with 6-phosphogluconate dehydrogenase, decarboxylating (Homo sapiens) (UniProt P52209). Description: 6PGD enzyme inhibitors, primary screen, biochemical, human, recombinant enzyme, NADPH absorbance (AID 1159550;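 active means at least 20% inhibition of 6-phosphogluconate dehydrogenase activity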). To be noted: recombinant 6PGD, NADPH absorbance 341 nm; at 10 µM; stronger effect = higher value.
6-phosphogluconate dehydrogenase, decarboxylating (Homo sapiens), sequence (P52209 whole entry, looked up): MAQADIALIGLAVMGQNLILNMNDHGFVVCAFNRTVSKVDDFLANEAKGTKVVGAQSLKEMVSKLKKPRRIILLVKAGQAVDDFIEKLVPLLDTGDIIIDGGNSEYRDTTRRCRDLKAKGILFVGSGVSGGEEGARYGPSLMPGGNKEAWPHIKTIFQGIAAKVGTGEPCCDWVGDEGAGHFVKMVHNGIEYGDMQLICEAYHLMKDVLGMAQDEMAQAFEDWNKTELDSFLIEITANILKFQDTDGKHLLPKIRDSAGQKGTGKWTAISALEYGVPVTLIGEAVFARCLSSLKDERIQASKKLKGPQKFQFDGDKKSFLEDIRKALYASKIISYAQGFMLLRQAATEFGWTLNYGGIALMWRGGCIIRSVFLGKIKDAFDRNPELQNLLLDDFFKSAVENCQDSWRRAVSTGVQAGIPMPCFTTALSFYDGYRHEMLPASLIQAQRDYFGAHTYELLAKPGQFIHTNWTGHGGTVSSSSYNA
In assay [14] the test system is Aerobactin synthetase IucA (Klebsiella pneumoniae hvKP1). Description: Biochemical IucA enzyme inhibition primary screen of the Spectrum library (AID 1346200).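 Further: 100% = wells without compound and 0% = wells lacking enzyme.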 To be noted: malachite green pyrophosphate, A620, at 8 µM, stronger effect = lower value.
Assay [15] can be described thus: sensitizers of A549 cells to miR-34 induction, primary screen, imaging, A549 dox-inducible miR-34, nuclei and caspase counts (AID 1347080;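 active means compounds whose cell count with miR-34 switched on is under 0.7 times the count with it off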). The conditions noted are these: A549 miR-34 inducible, Hoechst nuclei count, 48 h.
The target in assay [16] is NAD(+) hydrolase SARM1 (Homo sapiens) (UniProt Q6SZW1). Put plainly: SARM1 TIR NADase inhibitors, cell lysate, NAD-Glo luminescence (AID 1508614;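 active means compound whose remaining NAD level is above about 45 nM, limit read from the data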). To be noted: SAM-TIR HEK293T lysate NADase, at 1 µM, stronger effect = higher value.
NAD(+) hydrolase SARM1 (Homo sapiens), sequence (Q6SZW1 whole entry, looked up, the tested form may be a part): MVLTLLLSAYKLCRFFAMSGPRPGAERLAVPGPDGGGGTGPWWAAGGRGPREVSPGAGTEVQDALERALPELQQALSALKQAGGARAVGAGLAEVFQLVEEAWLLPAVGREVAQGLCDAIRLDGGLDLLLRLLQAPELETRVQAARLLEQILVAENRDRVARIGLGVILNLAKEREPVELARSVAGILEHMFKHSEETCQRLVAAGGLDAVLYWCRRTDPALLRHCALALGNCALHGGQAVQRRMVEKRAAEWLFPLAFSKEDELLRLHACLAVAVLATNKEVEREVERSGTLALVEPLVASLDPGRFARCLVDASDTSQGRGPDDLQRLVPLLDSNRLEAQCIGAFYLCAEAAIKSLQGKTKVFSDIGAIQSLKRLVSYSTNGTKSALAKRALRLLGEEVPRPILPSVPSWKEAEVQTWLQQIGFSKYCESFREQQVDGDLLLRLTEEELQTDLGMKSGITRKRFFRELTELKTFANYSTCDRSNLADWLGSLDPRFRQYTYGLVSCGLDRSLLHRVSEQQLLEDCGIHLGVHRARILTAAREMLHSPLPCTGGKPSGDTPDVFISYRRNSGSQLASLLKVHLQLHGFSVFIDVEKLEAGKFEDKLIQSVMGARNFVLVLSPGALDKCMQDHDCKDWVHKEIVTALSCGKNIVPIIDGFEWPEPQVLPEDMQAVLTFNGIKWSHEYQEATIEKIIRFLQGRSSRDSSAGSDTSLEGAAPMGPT
Assay [17] concerns the target Mitogen-activated protein kinase 7 (Homo sapiens) (UniProt Q13164). Put plainly: ERK5 transactivation activators in reporter cells, primary screen, cell-based, HTS (AID 1508626;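 active means luciferase signal above three times the same-plate solvent-only control wells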;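 further: luciferase driven by Gal4-ERK5 fusion binding five Gal4 sites before minimal TATA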). To be noted: HeLa Gal4-ERK5 transactivation, 18 h, at 5 µM, stronger effect = higher value.
Assay [18] relates to Hepatitis C virus NS3 helicase. Put plainly: HCV NS3 helicase inhibitors, primary screen, biochemical, fluorescence polarization, LOPAC1280 library (AID 687035; in the data active means inhibition above about 37%). To be noted: Purified HCV NS3 helicase, Cy5-dT15 ssDNA binding fluorescence polarization; stronger effect = higher value; concentration not given here.
Assay [19] can be described thus: Cy5 fluorescence quenching or enhancement artefacts, artefact control for HCV NS3 helicase inhibitor project, biochemical, LOPAC1280 (AID 687037). To be noted: Cy5-DNA-NS3h complex fluorescence interference counterscreen. A general note: The purpose of a counterscreen is to sort out artefacts and off-target activity.
A short description of assay [20]: phospholipid biosynthesis inhibitors in animal cells, primary screen, cell-based, LOPAC library, screen 4 (AID 1347384). To be noted: phospholipid biosynthesis inhibition screen, at 10 µM.
Assay [21] in a line: viability rescue of complex I mutant cybrids, primary screen, cell-based, galactose medium, ATP luminescence (AID 1645843;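 active means z-score of at least 1.8 in each of two replicates, scored against plate mean and spread of sample wells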;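 further: positive z means more ATP and so rescue of galactose-driven cybrid death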). The conditions noted are these: complex I mutant cybrid cells, 72 h, stronger effect = higher value.
Assay [22] can be described thus: Cy5 fluorescence interference with SSB-bound oligo, artefact control for HCV NS3 helicase inhibitor project, biochemical, NIH Clinical Collection, E. coli SSB (AID 743268).
Assay [23] has as its system Hepatitis C virus NS3 helicase. Put plainly: HCV NS3 helicase inhibitors, primary screen, biochemical, fluorescence polarization, NIH Clinical Collection (AID 743270). The conditions noted are these: NS3 helicase binding to Cy5-dT15 DNA, stronger effect = higher value, concentration not given here. On the technique in general: Fluorescence polarisation rises when a labelled molecule tumbles more slowly, as on binding a larger partner.

Assay [24] deals with Single-stranded DNA-binding protein (Escherichia coli (strain K12)) (UniProt P0AGE0). Put plainly: E. coli SSB displacement from DNA, counter-screen for HCV NS3 helicase inhibitor project, biochemical, fluorescence polarization, NIH Clinical Collection (AID 743271; in the data active means inhibition above about 28%). The conditions noted are these: stronger effect = higher value, concentration not given here.
A short description of assay [25]: fluorescence interference in NS3h assay format, artefact control for HCV NS3 helicase inhibitor project, biochemical, NIH Clinical Collection (AID 743272).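 Further: HCV NS3 helicase with a Cy5 labelled single stranded DNA probe.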 The conditions noted are these: fluorescence interference counterscreen, stronger effect = lower value.
The nature of assay [26]: growth inhibition of DIPG glioma cells, dose response, cell-based, SU-DIPG-XIII, MIPE4.0, CellTiter-Glo, qHTS (AID 1347061; cut-off not given, nearly all actives have AC50 up to about 37 µM;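 further: cells exposed to compound for 48 hours before readout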). The conditions noted are these: SU-DIPG-XIII viability, CellTiter-Glo ATP luminescence. On the technique in general: Cellular ATP, detected with luciferase, serves as a proxy for viable cell number.
A short description of assay [27]: growth inhibition of DIPG glioma cells, dose response, cell-based, JHH-DIPG-1, MIPE4.0, CellTiter-Glo, qHTS (AID 1347062; cut-off not given, nearly all actives have AC50 up to about 27 µM). To be noted: JHH-DIPG-1 viability, CellTiter-Glo ATP luminescence.
Assay [28] is described as follows: growth inhibition of DIPG glioma cells, dose response, cell-based, SU-DIPG-IV, MIPE4.0, CellTiter-Glo, qHTS (AID 1347063; cut-off not given, nearly all actives have AC50 up to about 30 µM;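 further: compound exposure lasted 48 hours before the viability readout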). The conditions noted are these: SU-DIPG-IV viability, CellTiter-Glo ATP luminescence.
Assay [29] in a line: SU-DIPG-VI glioma cell viability, MIPE4.0 library, CellTiter-Glo luminescence, qHTS (AID 1347066; cut-off not given, nearly all actives have AC50 up to about 30 µM;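 further: cells exposed to compound for 48 hours before readout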). To be noted: CellTiter-Glo ATP luminescence.
[30] abbreviates: measured here: relative caspase fold change +Dox/-Dox.
The mark [31] stands for this setting: measured here: total cells with miR-34 induction, stronger effect = lower value.
Setting [32] is: measured here: total cells without miR-34 induction.

Values joined by “and” are separate entries in the source; they are usually repeats but may differ in a detail not shown here. Identical values can stand only once. Results filed as inconclusive are left out. For some of these results: Results with a measured potency or affinity are listed apart. Active and inactive are the calls of the source. Unless noted, how the calls were made is not given here.

Mitogen-activated protein kinase 7 (Homo sapiens), sequence (Q13164 whole entry, looked up, the tested form may be a part): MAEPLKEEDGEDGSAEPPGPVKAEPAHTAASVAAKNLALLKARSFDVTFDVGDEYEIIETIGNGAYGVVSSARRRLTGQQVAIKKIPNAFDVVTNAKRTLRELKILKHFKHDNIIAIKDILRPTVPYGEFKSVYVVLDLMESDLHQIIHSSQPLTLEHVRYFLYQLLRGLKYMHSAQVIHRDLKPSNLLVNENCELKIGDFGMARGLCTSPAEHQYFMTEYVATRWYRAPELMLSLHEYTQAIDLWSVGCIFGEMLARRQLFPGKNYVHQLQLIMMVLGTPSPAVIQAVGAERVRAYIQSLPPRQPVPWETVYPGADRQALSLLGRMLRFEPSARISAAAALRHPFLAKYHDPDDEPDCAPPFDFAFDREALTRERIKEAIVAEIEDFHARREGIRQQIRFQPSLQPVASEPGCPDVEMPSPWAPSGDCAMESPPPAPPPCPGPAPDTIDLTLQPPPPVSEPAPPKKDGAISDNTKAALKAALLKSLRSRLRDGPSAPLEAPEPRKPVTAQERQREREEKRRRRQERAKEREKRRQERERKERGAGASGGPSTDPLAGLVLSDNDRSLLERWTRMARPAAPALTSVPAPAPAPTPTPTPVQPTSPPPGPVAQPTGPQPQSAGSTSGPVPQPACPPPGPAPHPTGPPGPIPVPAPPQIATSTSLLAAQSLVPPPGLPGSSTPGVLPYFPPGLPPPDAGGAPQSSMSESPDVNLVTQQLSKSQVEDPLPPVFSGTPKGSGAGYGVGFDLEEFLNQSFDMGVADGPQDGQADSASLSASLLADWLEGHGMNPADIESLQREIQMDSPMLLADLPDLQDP

`O=C(O)c1ccccc1-c1c2cc(Br)c(=O)cc-2oc2[c]([Hg])c(O)c(Br)cc12`: the EC50 is 10 µM (active) in assay [1] and 38 µM in [3]. Also, the values for the inhibition in assay [2], in assay [3] and in assay [13] were 39.1%, 61.6% (active) and 2.12% (inactive), respectively. The aggregation (% of control) in assay [4] was 41.9% (active). Further, in assay [5], the score came out at 0.07. The same compound came in with a rescue above control in assay [6] of 0. Besides, the cytochrome c release ratio in assay [7] stood at 1.39. The inhibition of aggregation in assay [8] was 57.7%. Further, in assay [9], the glutamate uptake change is -7.36%. The compound also had an aggregation suppression score in assay [10] of 0.0281. Further, the survival in assay [11] is 18.6 (inactive). For the same compound, the parasite load remaining in assay [12] is 62.4% (inactive) and 40.3% (inactive). Further, the viability in [12] was 57.8% and 97.8%. Also, the activity remaining in [14] was -1.02% (active). Also, the fold change in assay [15] (stronger effect = lower value) is 0.908 (inactive); in assay [15] (setting [30]), 2.08. Further, the cell count is 11900 in [15] (setting [31]) and 13100 in assay [15] (setting [32]). Further, the remaining NAD in [16] was 56 nM (active). The luciferase signal in [17] was 52 AU (inactive).
For `CC(C)Nc1nc(Cl)nc(NC(C)C)n1`, the inhibition in [13] is -12% (inactive). In addition, in [14], the activity remaining was 111% (inactive). For the same compound, the luciferase signal in assay [17] was 52 AU (inactive).
Turning to `COc1ccc(C(=O)O[C@H]2CC[C@@]3(C)[C@@H]4CC[C@H]5[C@]6(O)C[C@H](O)[C@@]7(O)[C@@H](CN8C[C@@H](C)CC[C@H]8[C@@]7(C)O)[C@]6(O)C[C@@]53O[C@]24O)cc1OC`, in assay [13], the inhibition was 9.47% (inactive). In addition, the results for the fold change in [15] (stronger effect = lower value) and in [15] (setting [30]) were 0.935 (inactive) and 1.54, respectively. For the same compound, the results for the cell count in assay [15] (setting [31]) and in assay [15] (setting [32]) were 6050 and 6480, respectively.
With `CC(C)=CCOc1c2occc2cc2ccc(=O)oc12`, the parasite load remaining in [12] was 18.8% (inactive). In addition, the viability in assay [12] amounted to 92.7%. Also, the results for the inhibition in assay [18] and in [13] were -2% (inactive) and 4.77% (inactive), respectively. In assay [19], the fluorescence ratio (interference) was 1 (inactive). In addition, the activity remaining in assay [14] is 108% (inactive). Moreover, the fold change in assay [15] (stronger effect = lower value) was 1.08 (inactive); in [15] (setting [30]), 1.1. The cell count in [15] (setting [31]) worked out at 8640; in assay [15] (setting [32]), 8010. The outcome in assay [20] was inactive. Besides, the z-score in assay [21] is 0.56 (inactive).
Regarding `C[C@@H]1C(=O)O[C@H]2[C@H]1CC[C@@]1(C)C=CC(=O)[C@@]3(C)O[C@@]213`, the inhibition in assay [13] is -5.96% (inactive). In addition, the activity remaining in [14] is 112% (inactive). The luciferase signal in [17] was 108 AU (inactive).
Regarding `C[C@]12CC[C@H]3[C@@H](CCC4=CC(=O)CC[C@@]43C)[C@@H]1CC[C@@H]2O`, the parasite load remaining in assay [12] was 61.8% (inactive). The compound also showed a viability in assay [12] of 72.2%. Moreover, the fluorescence ratio was 0.93 (inactive) in assay [22] and 0.96 (inactive) in assay [25]. Moreover, the inhibition in [23] was 1.53% (inactive); in assay [24] it was 0.39% (inactive); in assay [13], 16.5% (inactive). Moreover, the compound was classed as inactive in assay [26], in [27], in assay [28] and in assay [29]. Also, the remaining NAD in [16] was 10 nM (inactive). Also, in assay [17], the luciferase signal was 68 AU (inactive).
On to `COc1cc([C@@H]2c3cc4c(cc3[C@H](OC(C)=O)[C@H]3COC(=O)[C@H]23)OCO4)cc(OC)c1OC`, for which, in assay [13], the inhibition is -6.91% (inactive). Also, the activity remaining in [14] is 112% (inactive). Further, in assay [17], the luciferase signal is 244 AU (active).

What is called EC50 is the concentration giving half of the maximal effect. For orientation: inhibition means the change of the read-out against control, counted positive when it falls. By viability is commonly meant a per cent measure of how many cells are alive, often set against a control.
